Bioassay records from PubChem BioAssay.
Rows were chosen to be rich in hits. Some 10% of all compounds tested hit in one or more screens of this group.
BAZ2B block: blocks human BAZ2B | Potency, µM (doses to about 114 µM), for the others: at the highest dose activity change, negative = inhibition, most hits filed as inhibitors | AID 504333 | Q9UIF8 | 4.4% of 360,000 active | AlphaScreen BAZ2B-H3K14Ac peptide displacement; further: on the % scale 0 is the no-effect control and ±100 the full control effect; nearly all actives have a fitted effect of over 60% in size
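BAZ2B (50 nM) with biotin-H3(5-23)K14Ac peptide (50 nM) in PBS pH 7.4, 0.01% Tween-20, preformed 30 min, then compound 30 min at room temperature; top concentration 110uM. AlphaScreen streptavidin donor/nickel chelate acceptor beads (10 ug/mL final), 20 min dark, signal read.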
GLS inh: inhibitors of human glutaminase (GLS). AID 624170. Potency, µM (series often up to 45.5 µM), without a hit: top-dose activity change, negative = inhibition, hits mostly inhibitors. O94925. 0.21% of 410,000 active. GLS enzymatic activity, qHTS titration; further: on the % scale 0 is the no-effect control and ±100 the full control effect
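hKGA in 45 mM KH2PO4 pH 8.2, 0.02% Tween-20 with pin-transferred compounds; 1 mM L-glutamine (stock) plus glutamate oxidase/HRP/Amplex Red coupling added. Fluorescence read initially and after 30 min at RT.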
HP1b chromo inh: blocks HP1-beta chromodomain binding to methylated histone tails. P83916. AID 540317. 0.56% of 390,000 active. Potency, µM (doses to about 114 µM), without a hit: top-dose activity change, negative = inhibition, hits mostly inhibitors. AlphaScreen HP1-beta / biotin-H3K9me3 peptide binding; further: nearly all actives have a fitted effect of over 70% in size
Target sequence (P83916 whole entry, looked up): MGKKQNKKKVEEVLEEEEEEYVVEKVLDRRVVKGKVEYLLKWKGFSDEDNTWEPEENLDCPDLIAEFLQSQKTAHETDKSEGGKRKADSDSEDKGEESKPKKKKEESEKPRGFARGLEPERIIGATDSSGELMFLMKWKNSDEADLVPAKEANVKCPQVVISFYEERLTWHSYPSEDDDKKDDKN
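HP1-beta protein (50 nM final) preincubated 30 min at room temperature with biotinylated H3(1-18)K9me3 peptide (50 nM) in PBS pH 7.4, 0.01% Tween-20, then compound added for 30 min. AlphaScreen streptavidin donor/nickel chelate acceptor beads (10 ug/mL final), 30 min dark, luminescence read.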
JMJD2A Tudor: JMJD2A Tudor domain (human) inhibition; O75164; AlphaScreen JMJD2A-Tudor / H3K4me3 peptide binding; Potency, µM (top dose mostly 114 µM), for inactives: at the top dose activity change, negative = inhibition, most hits filed as inhibitors; 4.4% of 390,000 active; further: on the % scale 0 is the no-effect control and ±100 the full control effect; nearly all actives have a fitted effect of over 50% in size
G9a inh: G9a (human) methyltransferase inhibition; 8.8% of 350,000 active; AID 504332; Q96KQ7; G9a H3K9 monomethylation, AlphaScreen, 2 h; Potency, µM (doses to about 102 µM), for the others: at the top dose activity, negative = inhibition, most hits filed as inhibitors; further: on the % scale 0 is the no-effect control and ±100 the full control effect; nearly all actives have a fitted effect of over 75% in size
Target sequence (Q96KQ7 913-1193 limits assumed): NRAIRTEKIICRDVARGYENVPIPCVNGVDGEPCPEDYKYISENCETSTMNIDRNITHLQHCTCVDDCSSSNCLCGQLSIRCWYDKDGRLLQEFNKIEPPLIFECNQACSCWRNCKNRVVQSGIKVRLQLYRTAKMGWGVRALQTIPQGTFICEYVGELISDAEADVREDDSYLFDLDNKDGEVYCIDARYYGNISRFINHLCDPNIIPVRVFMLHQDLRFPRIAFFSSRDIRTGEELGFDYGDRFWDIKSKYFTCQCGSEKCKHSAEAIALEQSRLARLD
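Using a bead-based AlphaScreen, monomethylated H3K9 product from 2 h room-temperature reactions (G9a 20 nM, peptide 500 nM, SAM 20 uM) was detected with 0.5 ug/mL rabbit anti-H3K9me1 antibody.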
Numbers without * were called inactive; ? = inconclusive; · = no result given; ! = not active in a repeat; [ ] = another dose, or the depositor's remark. The call rests on the fitted dose curve; in most records, active means well fitted curve in the direction sought with a large enough effect; inconclusive means small, poorly fitted or top-dose-only effect, or another doubt; inactive means no such curve, though single readings can be large; an effect the other way counts as inactive or inconclusive. Potency means the concentration at half of the fitted maximal effect.

SMILES	BAZ2B block	GLS inh	HP1b chromo inh	JMJD2A Tudor	G9a inh
Cc1ccc(-c2csc(N3CCC(C(N)=O)(N4CCCCC4)CC3)n2)cc1	4%	3%	18%	-1%	?
CS(=O)(=O)c1ccc2nc(NC(=O)C3CC(=O)N(c4ccc(F)cc4)C3)sc2c1 (configuration not stated)	-17%	-10%	29%	-6%	?
CC(NC(=O)c1cccs1)c1ccc(Br)cc1 (configuration not stated)	·	5%	4%	?	·
O=C(CSc1nnc(-c2ccco2)o1)c1ccc[nH]1	45µM*	2%	6%	-26%	40µM*
c1ccc(OCCn2c(-c3ccco3)nc3ccccc32)cc1	?	3%	-6%	-25%	40µM*
COC(=O)CSc1nnc(CNS(=O)(=O)c2ccc(C)cc2)n1C	20%	-8%	27%	11%	-29%
COc1ccccc1Nc1nc(N)nc(CN2CCOCC2)n1	56µM*	-1%	52%	-35%	?
CC1(C(=O)OCC(=O)Nc2nc(-c3ccc(F)c(F)c3)cs2)CC1(Cl)Cl (configuration not stated)	-3%	-16%	49%	-10%	·
Cc1ccc(-c2c3c(=O)n(C)c(=O)n(C)c3cn2Cc2ccccc2)cc1	?	4%	8%	?	11µM*
O=C(CSc1cccc[n+]1[O-])Nc1ccc(N2CCOCC2)cc1	-21%	·	·	·	56µM*
CCOC(=O)c1c(NC(=O)c2cc(-c3ccc(O)cc3)on2)sc(C(C)=O)c1C	-9%	?	26%	-24%	22µM*
O=C(NC1CCN(C(=S)NCCc2ccccc2)CC1)C1CC1	?	0%	70%	-5%	10µM*
CCOC(=O)Cn1c(-c2cccnc2Cl)nc2cc(Cl)c(Cl)cc21	6%	0%	25%	-9%	6%
O=C1c2ccccc2C(=O)N1c1ccc(Cl)cc1	3%	·	·	-27%	12%[59 µM]
O=C(OCc1ccccc1)N1CCC2CC1c1cc(N3CCNCC3)ccc12 (configuration not stated)	·	12%	·	·	·
Clc1ccc(C(c2ccccc2)c2c[nH]c3ccccc23)s1 (configuration not stated)	-1%	11%	28%	3%	9%[59 µM]
O=[N+]([O-])c1ccc(/C=N/Nc2nc(N3CCCCC3)nc(N3CCCCC3)n2)cc1	?	0%	3%	?	·
Cc1nc2nc(SCC(=O)c3ccc([N+](=O)[O-])cc3)[nH]c2cc1Br	4%	-6%	0%	?	20µM*
Cc1ccccc1NC(=O)CSc1nn2c(=O)c(C)nnc2s1	?	-5%	24%	89µM*	23%
O=C(Nc1ccc(S(=O)(=O)N2CCCCCC2)cc1)c1[nH]ncc1[N+](=O)[O-]	-8%	·	·	·	3%
CCOC(=O)C1CCN(C(=O)c2cc(COc3ccc(OC)c4ccccc34)on2)CC1	?	16%	-18%	-16%	45µM*
COc1ccc(CCNC(=O)c2cc([N+](=O)[O-])cc([N+](=O)[O-])c2)cc1OC	-22%	-5%	37%	-10%	-9%
CC(C)c1nnc(NC(=O)c2sc3ccccc3c2Cl)s1	0%	-7%	-9%	9%	45µM*
CC(C)(C)OC(=O)N1CCCC(C(=O)Nc2cccc(C(=O)NCCCc3ccccc3)c2)C1 (configuration not stated)	·	12%	34%	-17%	·
CC/C(=C/c1sc2ccccc2[n+]1CC)SC	?	-3%	31%	25µM*	-19%[59 µM]
SMILES	BAZ2B block	GLS inh	HP1b chromo inh	JMJD2A Tudor	G9a inh
CCn1ncc(/C=C2/SC(=S)NC2=O)c1C	-33%	17%	21%	-8%	50µM*
COc1ccc(-c2nc(NC(=O)c3ccc(OCC(=O)N4CCOCC4)c(OC)c3)sc2C)cc1	?	-2%	-8%	?	?
COc1ccccc1N1CCN(C(=O)CN(c2ccc(C)c(C)c2)S(C)(=O)=O)CC1	6%	8%	28%	-7%	31%[12.7 µM]
CN1C(=O)c2ccccc2N(C)C1c1ccccc1Cl (configuration not stated)	9%	-2%	83%	11%[57.1 µM]	-5%[0.501 µM]
Cc1ccc(C(=O)C2=C(O)C(=O)N(Cc3cccnc3)C2c2ccc(OC(C)C)cc2)o1 (configuration not stated)	?	-4%	21%	?	·
Cc1ccc(C(=O)CSc2nnc(-c3ccco3)n2CC2CCCO2)cc1 (configuration not stated)	2%	7%	9%	-31%	11µM*
O=C(CN1CCN(Cc2ccccc2Cl)C1=O)NC1CCCCCC1	4%	-8%	20%	8%	15%
Cc1ccc(N2C(=O)c3cccc4c(C(=O)O)ccc(c34)C2=O)cc1	-30%	·	·	·	-51%
CC(=O)Nc1cccc(NC(=O)CSc2nnc(Cc3cccn3C)n2-c2ccc(C)cc2)c1	?	-4%	10%	-21%	50µM*
CCOc1ccccc1NC(=O)CN1C(=O)COc2ccc(S(=O)(=O)N3CCOCC3)cc21	-8%	?	9%	16µM*!	2%[59 µM]
CN(Cc1ccccc1)Cc1nc2c([nH]1)c(=O)[nH]c(=O)n2C	11%	5%	16%	1µM*	27%[12.7 µM]
CCOC(=O)C(NCc1ccccc1OC)(NC(=O)CC)C(F)(F)F (configuration not stated)	-10%	0%	73%	-4%	6%[0.0925 µM]
O=C(/C=C/c1ccccc1)CCN1CCOCC1	·	-3%	-24%	89µM*	·
O=C(Nc1ccccc1N1CCCC1)C1CCN(S(=O)(=O)c2ccccc2)CC1	-38%	24%	-8%	?	50µM*
Cc1oc(/C=N/NC(=O)CN(c2ccccc2Br)S(C)(=O)=O)cc1Br	?	8%	-26%	?	71µM*
Cc1cc2nc3c(=O)[nH]c(=O)[nH]c3nc2c([N+](=O)[O-])c1N	50µM*	20%	?	45µM*	32µM*
CN(C)c1ccc(CN(C(=O)C2COc3ccccc3O2)C2CCS(=O)(=O)C2)cc1 (configuration not stated)	56µM*	16%	-6%	?	45µM*
